Screening data: PubChem, National Center for Advancing Translational Sciences (NCATS)
Rows were chosen to be rich in hits. Some 2.2% of all compounds tested hit in one or more screens of this group.
aSyn rescue – alpha-synuclein toxicity inhibition in yeast; Yeast expressing alpha-synuclein, growth rescue, BacTiter-Glo, 24 h; Potency, µM (doses to about 46.1 µM), without a hit: top-dose growth rescue (activation), usual class: activators; 0.14% of 370,000 active; AID 652106; note: % of control where 0% means no effect; nearly all actives have a fitted effect of over 65% in size
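Galactose-induced alpha-syn yeast (OD600=0.02, raffinose-pregrown) + pinned cpd, 24 hr, 30 deg C; growth by BacTiter-Glo luminescence. Growth restoration scores as activation.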
Abeta rescue – compounds reversing amyloid beta toxicity in yeast | 0.063% of 410,000 active | yeast expressing A-beta42, growth rescue, OD600, 48 h; response scale: 0% DMSO, 100% iron-clioquinol control | Potency, µM (titrated, usually from 46.1 µM), usual class: activators; note: nearly all actives have a fitted effect of over 55% in size
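Yeast growth medium received pinned compounds, then yeast cells expressing toxic A-beta were added; plates incubated at 30 C for 48 hr. Growth read as absorbance at 600 nm, normalized to DMSO and equimolar FeCl3 plus clioquinol controls.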
Mito fusion yeast – inhibitors of mitochondrial division or activators of mitochondrial fusion | 0.23% of 320,000 active | Potency, µM (doses to about 46.1 µM), for the others: top-dose growth rescue (activation), most hits filed as activators | S. cerevisiae fusion-defective mutant growth rescue, CellTiterGlo 48 h; note: % of control where 0% means no effect; nearly all actives have a fitted effect of over 45% in size
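Luminescent cell viability in 1536-well qHTS format served as the measure of rescued growth in ts fusion-mutant S. cerevisiae cultured on non-fermentable YPEG for 48 hours at 37C.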
FUS suppressor – FUS proteinopathy suppression in yeast | S. cerevisiae FUS-expressing, growth rescue, OD600, 24 h | 0.24% of 390,000 active | AID 1347120 | Potency, µM (top dose mostly 76.6 µM), usual class: activators;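 note: plate controls were DMSO vehicle for no effect and reference control for full effect; nearly all actives have a fitted effect of over 55% in size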
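Yeast expressing FUS under galactose induction, OD 0.005 in 2% galactose medium; compounds in a dilution series, 24 h at 30C. Growth rescue by absorbance at 600 nm; CP55940 positive control, DMSO negative.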
TDP43 rescue – inhibitors of TDP-43 toxicity in yeast | TDP-43 expressing yeast growth rescue, BacTiter-Glo, 24 h | Potency, µM (doses to about 46.1 µM), inactives show at the highest dose growth rescue (activation), hits mostly activators | 1.8% of 410,000 active; note: % of control where 0% means no effect; nearly all actives have a fitted effect of over 50% in size
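Yeast cells expressing TDP-43 under galactose induction are exposed to compounds for 24 hr at 30 deg C. BacTiter-Glo luminescence measures growth, so protective compounds score as activators.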
Active calls of the source: *; i = inactive; ? = inconclusive; . = no result shown; [ ] = dose if it differs, or a comment. Calls come from the whole dose curve; as a rule, active = well fitted curve in the direction sought with a large enough effect; inconclusive = small, poorly fitted or top-dose-only effect, or another doubt; inactive = no such curve, though single readings can be large; an effect the other way counts as inactive or inconclusive. Potency is the fitted concentration of half-maximal effect.

SMILES	aSyn rescue	Abeta rescue	Mito fusion yeast	FUS suppressor	TDP43 rescue
CN(/N=C/c1cc(Br)cc(Br)c1O)c1cccc(C(F)(F)F)n1	8.91µM*	i	-5.1%	i	?
Cc1ccc(-n2nnnc2SCC(=O)NCCc2ccccc2)cc1C	.	i	.	i	22.4µM*
N#Cc1nc(-c2ccc(OCc3ccccc3Cl)cc2)oc1N1CCCCCC1	5.8%	.	.	.	.
CCOc1nc(NCCO)nc(NCCC2=CCCCC2)n1	-1.1%	i	-1.3%	i	2.0%
COCCn1ccc2c(OCC(=O)Nc3cccc(OC)c3)cccc2c1=O	.	i	.	i	2.3%
Cn1c(=O)c2nc(-c3ccccc3)c(-c3ccccc3)nc2n(C)c1=O	-30.6%	i	.	i	31.6µM*
Nc1c(S(=O)(=O)c2ccccc2)nnn1-c1ccccc1	7.2%	i	0.5%	i	-2.8%
O=C(NCC(F)(F)F)c1cc2c(c(-c3cccc(-c4ccccc4F)c3)n1)[C@H](CCO)N(C(=O)CC1CC1)C2	11.4%	i	.	?	21.3%
NC1=C(Br)C(=O)c2ncccc2C1=O	-5.8%	i	.	.	11.2µM*
Cc1ccccc1NCc1ccc(O)c2ncccc12	-6.8%	i	-0.8%	i	-14.2%
Cc1cc(C)n(-c2nc3ccccc3c(=O)n2OCc2ccc(Cl)cc2)n1	-3.5%	i	2.8%	i	11.2µM*
COc1cccc(-c2cc(C(F)(F)F)nc(-n3cc(Cl)cn3)n2)c1	4.5%	i	1.6%	i	16.3%
Cc1ccc(S(=O)(=O)c2cn(C)c3cc(N4CCCCCC4)c(F)cc3c2=O)cc1	.	i	.	i	18.5%
O=C(Nc1nnc(C2CC2)o1)c1ccc(S(=O)(=O)N2CCc3ccccc3C2)cc1	17.8µM*	i	-4.6%	i	15.8µM*
O=C(CC1C(=O)N(c2ccccc2)C(=O)N1Cc1ccc(F)cc1)Nc1cccc(F)c1 (stereo unspecified)	.	i	.	i	2.2%
C#CCOc1c(Cl)cc(/C=C2/C(=O)ON=C2C)cc1OCC	5.2%	i	0.6%	i	17.8µM*
CCN(Cc1ccccc1)c1ccc(/C=C(\C#N)c2ccccn2)cc1	4.2%	i	0.1%	i	-16.7%
Cc1onc(C(=O)N2CCN(C(c3ccc(Cl)cc3)c3ccc(Cl)cc3)CC2)c1[N+](=O)[O-]	.	.	.	i	.
CCc1nc2nc(C)cc(Nc3cccc(C)c3C)n2n1	.	i	.	i	28.3%
Cc1ccc(-c2nonc2NC(=O)c2ccco2)cc1C	.	i	.	i	20µM*
Clc1ccc(-n2nnnc2-c2cnc(-c3ccncc3)nc2-c2cccs2)cc1	15.8%	i	14.1µM*	i	0.0%
COc1ccc(C(=O)/C(=C\c2sccc2C)c2nc3ccccc3o2)cc1	.	.	8.2%	.	.
Cc1cccc(NC(=O)CSc2cn(CC(=O)N3CCOCC3)c3ccccc23)c1C	.	i	.	i	21.5%
CCOC(=O)c1cc(OC(=O)c2ccc(OC)cc2)n(-c2ccccc2)n1	-24.6%	i	.	i	17.8µM*
COc1cc(/C=N/N2CCOCC2)ccc1OCc1ccccc1	-8.0%	i	5.7%	i	-13.3%[9.22 µM]
SMILES	aSyn rescue	Abeta rescue	Mito fusion yeast	FUS suppressor	TDP43 rescue
CCOC(=O)c1cc(=O)c2ccc(OCC(=O)Nc3ccccc3)cc2o1	15.1%	i	4.8%	i	-8.6%
O=C1NC2(CCc3ccccc3C2)C(=O)N1CCOc1cccc(Cl)c1 (stereo unspecified)	14.7%	?	15.2%	i	20µM*
COc1ccccc1N1CCN(CCN(C(=O)C2CCCCC2)c2ccccn2)CC1	3.1%	i	-37.3%	i	14.5%
CCOC(=O)CNC(=O)c1cc2c(=O)n3cccc(C)c3nc2n1C	.	i	.	i	7.0%
CCC(=O)c1ccc(N2CCN(C(=O)c3ccccc3F)CC2)c(F)c1	6.6%	i	10µM*	i	?
CC1(C)Cc2c(C#N)c(N3CCOCC3)nc(-c3ccccc3)c2CO1	-2.9%	i	9.4%	i	20.1%
Fc1ccc(NCc2cccn2-c2nnc(N3CCOCC3)s2)cc1	25.7%	i	.	i	26.3%
CCC(=O)NC(=S)NNC(=O)c1ccc(OC)cc1	10µM*	10µM*	12.3%	i	20.3%
O=C(c1c[nH]c(C(=O)N2CCN(c3ccccc3F)CC2)c1)c1cccc(Cl)c1Cl	?	3.16µM*	0.4%	i	25.1µM*
O=C1/C(=C/c2ccncc2)SC(=S)N1C1CCS(=O)(=O)C1 (stereo unspecified)	0.1%	i	-5.5%	i	12.6µM*
CCCCOc1ccc(S(=O)(=O)NNC(=O)c2cc3ccccc3o2)cc1	-0.2%	i	11.2µM*	.	-6.8%
O=C(Nc1cc(Br)ccc1O)C1CC(c2c(F)cccc2Cl)=NO1 (stereo unspecified)	-1.9%	i	-7.0%	i	5.5%
Cc1cc(C)c2nc(N3CCCN(C(=O)c4ccco4)CC3)c(C#N)cc2c1	.	i	7.9%	i	17.8µM*
CC1CCN(c2nc(-c3ccco3)c3c(c2C#N)CC(C)(C)OC3)CC1	3.7%	i	0.8%	i	11.2µM*
COc1ccc(N(CC(=O)Nc2ccc(Cl)cc2C)S(=O)(=O)c2ccccc2)c(OC)c1	.	i	.	?	8.4%
COc1ccc(C(=O)NCCc2sc(-c3ccc(F)cc3)nc2C)cc1OC	.	i	.	i	19.7%
Fc1ccc(Nc2ncnc3onc(-c4cccc(Cl)c4)c23)c(F)c1	.	i	.	i	17.0%
CCCCOc1ccc(CNC(=O)CCCN2C(=O)CSc3c2c(C)nn3-c2ccccc2)cc1	.	i	.	?	28.2µM*
C=CCN1c2ccc(Br)cc2C(=O)CS1(=O)=O	3.8%	i	-2.9%	i	20µM*
Cc1nn(C)c(C)c1NS(=O)(=O)c1ccc(Cl)s1	-6.5%	i	.	i	4.2%
COc1cccc(NC(=O)N2CCc3nc(NCc4cccc(Oc5ccccc5)c4)ncc3C2)c1	?	i	.	?	21.2%
O=C1CCC[C@@H]2Cc3[nH]c4c(Cl)ccc(Cl)c4c3[C@@H]3CCN1[C@H]23	14.9%	i	2.4%	i	28.2µM*
Cc1ccc(Nc2nc(COC(=O)C3CC3)cs2)cc1	-24.3%	i	3.9%	i	12.6µM*
Cc1cnc(NC(=O)CSc2ccc(Cl)cc2)s1	2.8%	?	2.1%	i	11.2µM*
Cc1nc(-c2ccc(Cl)cc2)sc1CCNC(=O)c1ccco1	.	i	.	i	0.0%
SMILES	aSyn rescue	Abeta rescue	Mito fusion yeast	FUS suppressor	TDP43 rescue
CC1(c2nnnn2C2CCCCC2)CSCC(=O)N1CCc1ccc(O)cc1 (stereo unspecified)	.	.	.	i	.
N/C(=N\OC(=O)CC1CCCCC1)c1ccccn1	3.7%	i	-2.4%	i	15.8µM*
COC(=O)[C@]12C[C@H](CC(=O)NCc3cccs3)C(=O)N(Cc3cccc4ccccc34)C1=C[C@H](C(C)(C)C)O[C@@H]2C	.	.	.	10µM*	.
CC(C)c1ccc(NC(=O)CN2C(=O)c3cccc4cccc2c34)cc1	.	i	3.5%	i	25.8%
Cc1ccc(S(=O)(=O)Nc2ccc3c(c2)C(=O)N([C@H](C)CO)C[C@H](C)[C@H](CN(C)C(=O)Nc2cccc4ccccc24)OCCCC[C@@H](C)O3)cc1	6.5%	i	.	12.6µM*	?
Cc1ccc(NC(=S)NC(=O)C2CC2)cc1Cl	-19.7%	?	-1.3%	i	31.6µM*
